Assay outcomes deposited in PubChem BioAssay by National Center for Advancing Translational Sciences (NCATS).
A selection: hits, their analogues and other compounds. The true share with any hit is near 21%.
AMA1 RON2 block: disrupts binding of P. falciparum AMA1 to RON2 | AlphaScreen AMA1-biotinylated RON2 peptide binding | Potency, µM (titrated, usually from 58.2 µM), inactives show at the top dose activity change, negative = inhibition, most hits filed as inhibitors | 360,000 compounds, 0.2% hits;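 further: potency means the concentration at half of the fitted maximal effect; 0% = vehicle wells and -100% = peptide control; nearly all actives have a fitted effect of over 45% in size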
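AMA1 (3D7) with his tag at 25 nM final met compounds first, then biotinylated RON2 peptide at 25 nM; detection used donor plus acceptor beads, 10 µg/mL apiece, read by AlphaScreen after 30 min at room temperature.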
Pf growth 96h: inhibits malaria parasite growth, 96 h | P. falciparum luciferase reporter growth, 96 h | Potency, µM (series often up to 28.7 µM), for inactives: at the top dose activity change, negative = inhibition, most hits filed as inhibitors | 320,000 compounds, 6.9% hits; further: potency means the concentration at half of the fitted maximal effect; on the % scale 0 is the no-effect control and ±100 the full control effect
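Two parasite generations (96 h, 37 C, 5% CO2) of compound exposure in infected erythrocytes (0.05% parasitemia, 2% hematocrit). Luciferase-reporter P. falciparum; decreased luminescence indicates inhibited growth, aimed at apicoplast-acting delayed death.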
HCV inhibitor: blocks hepatitis C virus; AID 651820; Huh7.5.1 HCVcc-Cre infection, luciferase reporter, 44 h; 340,000 compounds, 3.4% hits; Potency, µM (titrated, usually from 41.8 µM), for inactives: top-dose activity change, negative = inhibition, actives largely listed as inhibitors; further: potency means the concentration at half of the fitted maximal effect; on the % scale 0 is the no-effect control and ±100 the full control effect
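Infectious HCV cell culture screen: compound-treated cells (1,000/well, pre-plated 4 h) are infected with HCVcc-Cre at roughly 0.5 moi and grown 44 h. Infection is quantified by luciferase signal after 15 min substrate incubation at room temperature.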
Pf growth 48h: P. falciparum growth inhibition at 48 hours (one generation); 310,000 compounds, 5.9% hits; Potency, µM (top dose mostly 28.7 µM), without a hit: at the top dose activity change, negative = inhibition, most hits filed as inhibitors; P. falciparum luciferase growth in erythrocytes, 48 h; further: potency means the concentration at half of the fitted maximal effect; on the % scale 0 is the no-effect control and ±100 the full control effect
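A one-generation exposure of luciferase-tagged malaria parasites in RPMI 1640/Albumax erythrocyte culture, 37 C and 5% CO2. Inhibition is inferred from decreased luminescence after adding detection reagent.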
Shiga toxin inh: Shiga toxin inhibition; 290,000 compounds, 9.2% hits; Vero cells, Shiga toxin protein synthesis inhibition reporter; inhibition, % at 38.7 µM; in the data active means inhibition mostly above about 28%, no sharp cut-off; inactive means mostly below about 43%; further: 0% is about no effect
Cycloheximide cs: affects cycloheximide protein synthesis inhibition readout, counter-screen. AID 2314. cell reporter, cycloheximide protein synthesis inhibition counterscreen. 300,000 compounds, 12% hits. max response, %; in the data active means max response mostly above about 13%, no sharp cut-off; inactive means mostly below about 14%; further: read at 38.3 µM for the half of the compounds with a filed dose; 0% is about no effect
Starred values were filed as active, the others as inactive; ? = inconclusive; · = no result shown; [ ] = remark or other dose. Unless noted, the call rests on the fitted dose curve; in most records, active means well fitted curve in the direction sought with a large enough effect; inconclusive means small, poorly fitted or top-dose-only effect, or another doubt; inactive means no such curve, though single readings can be large; an effect the other way counts as inactive or inconclusive.

SMILES	AMA1 RON2 block	Pf growth 96h	HCV inhibitor	Pf growth 48h	Shiga toxin inh	Cycloheximide cs
Cc1c2c(n3c(nc4ccccc43)c1C#N)N(c1ccccc1)CC2	·	0.66µM*	0%	2.1µM*	-46	6
O=C1NC[C@H](Cc2ccccc2)N(C[C@@H]2CCCN2C[C@H](Cc2ccc(O)cc2)N2C[C@H](Cc3ccccc3)N(CC3CCCCCC3)C(=O)C2=O)C1=O	-12%	·	·	·	·	·
CC(C)c1ccc(CC(=O)N2CCC2(C)C(=O)NS(=O)(=O)c2cccc(C#N)c2)cc1 (stereo not drawn)	4%	·	·	·	·	·
O=C(NC1CCCc2ccccc21)c1cccc(S(=O)(=O)N2CCN(c3ccccc3)CC2)c1 (stereo not drawn)	-8%	·	?	10µM*	-15	-1
N#Cc1cc2cc3c(cc2nc1N1CCCCC1)OCCO3	5%	-4%	5%	21%	46	22*
COc1ccc2cc(C(C)c3nc4ccccc4c(=O)n3N)ccc2c1 (stereo not drawn)	-22%	1.2µM*	-6%	?	17	-6
Cc1onc(NC(=O)NC(=O)c2ccccc2F)c1Br	-4%	18%	6%	30%	37	21*
CC(OC(=O)Cc1c(F)cccc1Cl)C(=O)NC1(C#N)CCCCC1 (stereo not drawn)	32%	89%	22%	43%	·	·
COc1ccc2c(c1)OC[C@H]1[C@H]2N2C(=O)CN(CCc3c[nH]c4ccccc34)C(=O)[C@@]2(C)[C@H]1c1ccccc1	-5%	4.7µM*	?	12µM*	·	·
CCOc1ccc(-c2nnn(CC(=O)c3ccc4c(c3)OCCO4)n2)cc1OCC	0%	15µM*	?	-11%	18	34*
COc1cc2sc3cc(NCc4ccc5c(c4)OCO5)ccc3c(=O)c2cc1OC	7%	·	?	·	·	·
Cc1cc(C)c(S(=O)(=O)N2CCN(C(=O)CCn3nc(C)c(C)c3C)CC2)c(C)c1	6%	2%	13%	?	-8	-3
O=c1oc(-c2cccs2)nc2sc3c(c12)CCCCC3	7%	32%	19%	21%	59*	26*
CC(=O)Nc1ccc(S(=O)(=O)N2CCCc3ccccc32)cc1	3%	-23%	13µM*	-13%	-6	-3
O=C(OCc1nnc(-c2ccccc2)o1)C1CC(=O)N(Cc2ccco2)C1 (stereo not drawn)	14%	28%	6%	2%	17	10
Fc1ccc(CNCCc2ccccc2)cc1	-10%	10%	5%	-22%	-8	1
COC(OC)c1ccnc(-c2ccc(OC(C)=O)cc2)n1	29%	125%	14%	28%	50	22*
O=C(COCc1cc(-c2ccc3c(c2)OCO3)on1)Nc1cccnc1	-3%	-11%	9%	10%	3	12
Cc1nc(N2CCN(c3ccccn3)CC2)c2c(C)c(C(=O)Nc3ccccc3F)sc2n1	-13%	?	?	6.6µM*	-4	6
Cn1c(=O)c2c(nc(N/N=C/c3ccncc3)n2Cc2ccccc2)n(C)c1=O	32%	?	-10%	?	14	-4
COc1ccc(N=C(c2ccccc2)c2c(C)[nH]n(-c3ccccc3)c2=O)c(OC)c1	1%	?	?	-7%	27	6
CCOC(=O)C1C(=O)C(=O)N(C2CCCCC2)C1C(=O)OCC (stereo not drawn)	-4%	·	-9%	·	·	·
S=c1nc(COc2ccccc2)[nH]c2ccccc12	103%	?	-9%	?	116*	58*
CCn1c(SCc2nc3ccccc3[nH]2)nnc1-c1ccccc1OC	-1%	3.7µM*	5%	?	-5	10
CC1(C)C2C/C(=N\O)C(C)(/[N+]([O-])=C/c3cccc([N+](=O)[O-])c3)CC21 (stereo not drawn)	2%	27%	5%	22%	-5	1
SMILES	AMA1 RON2 block	Pf growth 96h	HCV inhibitor	Pf growth 48h	Shiga toxin inh	Cycloheximide cs
COCC(=O)Oc1c(Sc2ccccc2[N+](=O)[O-])c(C)nn1C(C)(C)C	2%	?	9%	?	-4	2
COc1ccc(S(=O)(=O)N2CCCC2)cc1C(=O)N1CCCCC1	-10%	-12%	·	-23%	12	-2
Cc1ccc(NC(=O)COc2ccc(-n3cnnn3)cc2)cc1C	-1%	·	?	-5%	26	7
COc1ccc(S(=O)(=O)N(C)C[C@@H]2OCCCC[C@H](C)Oc3ccc(NC(=O)Nc4ccc(C(F)(F)F)cc4)cc3C(=O)N([C@H](C)CO)C[C@H]2C)cc1	-8%	·	·	·	·	·
CC(=O)c1ccc(NC(=O)C2Cc3ccccc3CN2C(=O)c2ccccc2)cc1 (stereo not drawn)	-6%	15µM*	13%	-21%	41*	11*
CC(C)C1C(=O)N(Cc2cn(CCC3OCCO3)nn2)CCS(=O)(=O)N1Cc1ccc(-c2ccc(F)cc2Cl)cc1 (stereo not drawn)	-6%	·	·	·	·	·
Cc1ccc(C(=O)Cc2ccccc2)o1	2%	5%	33%	?	·	·
c1ccc(CN2CCN(c3nc(-c4ccccc4)nc(-n4ccnc4)n3)CC2)cc1	?	-9%	11µM*	3.7µM*	-1	-3
N#Cc1cccc(NC(=O)CNc2cc(S(=O)(=O)N3CCOCC3)ccc2N2CCCC2)c1	-9%	?	4%	-9%	·	·
Cc1nn(C)c(Oc2ccccc2)c1CCNS(=O)(=O)c1ccc(Cl)cc1	-10%	?	10µM*	?	16	-2
Clc1ccc(-c2ccn[nH]2)cc1	-11%	?	6%	149%	147*	53*
Cc1ccc(-c2c[n+](Cc3ccc(Cl)c(Cl)c3)c3n2CCC3)cc1	-5%	0.19µM*	-14%	1.7µM*	-2	-1
NC(=O)c1c(N)[nH]c(C(=O)c2ccccc2)c1-c1ccccc1Br	33%	·	·	·	·	·
O=C(CCSc1ccccc1)Nc1nccs1	0%	·	-3%	11%	36	19*
CO/N=C\CC(=O)Nc1ccc(F)cc1	9%	23%	7%	12%	-6	6
O=S(=O)(c1ccc(F)cc1)N1CCN(c2nc(-c3cccs3)nc3cc(Cl)ccc23)CC1	·	·	·	·	4	-2
O=C1c2ccccc2-c2nc3ccccc3n21	-9%	31%	3%	35%	2	-3
Cc1ccc(C)c(S(=O)(=O)N2CCC(c3nc4c(nnn4Cc4ccc(F)cc4)c(=O)[nH]3)CC2)c1	1%	68%	8%	?	-8	-4
CCOc1ccc(-c2noc(CCC(N)=O)n2)cc1OCC	17%	-19%	0%	-28%	-8	5
COc1ccc2cc3c(N)nn(C(=O)c4ccc(F)cc4)c3nc2c1	0%	?	-18%	?	-16	-1
CCOC(=O)c1ccc(N2C(=O)c3n[nH]c(-c4ccco4)c3C2c2cccc([N+](=O)[O-])c2)cc1 (stereo not drawn)	17%	57%	11µM*	8.3µM*	-18	-2
C[C@H](CO)N1C[C@H](C)[C@@H](CN(C)C(=O)C2CCOCC2)Oc2ncc(Br)cc2C1=O	0%	·	·	·	·	·
Cc1cc(Nc2ccc(F)cc2)n2nc(C)nc2n1	-3%	?	11%	·	14	4
Cc1ccccc1NC(=O)CCCCCN1C(=O)[C@@H]2Cc3ccccc3CN2C1=O	-2%	?	1%	-11%	-16	12
